This is a sample that favours compounds with a hit; in the whole collection about 12% have one here.
HP1b binding inh: HTS for Inhibitors of HP1-beta Chromodomain Interactions with Methylated Histone Tails; 0.56% of 390,000 active; Potency, µM (highest dose often 114 µM), for the others: at the highest dose activity change, negative = inhibition, actives largely listed as inhibitors; AlphaScreen HP1-beta / biotin-H3K9me3 peptide binding; further: nearly all actives have a fitted effect of over 70% in size
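Compound inhibition of the preformed complex between 50 nM HP1-beta and 50 nM biotinylated H3K9me3 peptide was read by AlphaScreen. Buffer was PBS pH 7.4 with 0.01% Tween-20. Incubations ran 30 min at room temperature, with 10 ug/mL donor/acceptor beads.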
G9a block: qHTS Assay for Inhibitors of Histone Lysine Methyltransferase G9a; Histone-lysine N-methyltransferase EHMT2 (Homo sapiens), Q96KQ7; G9a H3K9 monomethylation, AlphaScreen, 2 h; Potency, µM (top dose mostly 102 µM), without a hit: at the highest dose activity, negative = inhibition, actives largely listed as inhibitors; 8.8% of 350,000 active; AID 504332, 2011; further: on the % scale 0 is the no-effect control and ±100 the full control effect; nearly all actives have a fitted effect of over 75% in size
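AlphaScreen read-out: biotin-H3K9 peptide (500 nM) methylation by 20 nM enzyme with 20 uM SAM, 2 h at room temperature after 15 min compound preincubation; anti-monomethyl H3K9 antibody plus donor/acceptor beads, 10 min dark.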
Sfp inh: qHTS Assay for Inhibitors of Bacillus subtilis Sfp phosphopantetheinyl transferase (PPTase); 4'-phosphopantetheinyl transferase ffp (Bacillus subtilis), Q9F4F7; AID 1490, 2009; 3.5% of 310,000 active; Biochemical Sfp PPTase activity, qHTS; Potency, µM, inactives show largest response in the series, negative = inhibition, usual class: inhibitors;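 further: the enzyme is Sfp with the accession as filed and its product quenches rhodamine fluorescence; 0% = enzyme reaction without inhibitor and -100% = no enzyme wells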
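Fluorescence-quenching assay with 15 nM Sfp, 5 uM rhodamine-CoA and 12.5 uM BHQ-2-labelled ybbR peptide in pH 7.6 Hepes/MgCl2 buffer. Enzyme was pre-incubated with compound for 15 min at room temperature. Rate was taken from the 30-min fluorescence change (525/598 nm).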
L3MBTL1 block: qHTS Assay for the Inhibitors of L3MBTL1; AID 485360, 2010; 0.66% of 230,000 active; AlphaScreen L3MBTL1–H3K9me1 peptide binding; Lethal(3)malignant brain tumor-like protein 1 (Homo sapiens), Q9Y468; Potency, µM (highest dose often 57.1 µM), for inactives: top-dose activity, negative = inhibition, actives largely listed as inhibitors; further: on the % scale 0 is the no-effect control and ±100 the full control effect; nearly all actives have a fitted effect of over 60% in size
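AlphaScreen assay: L3MBTL1 (50 nM final) was preincubated 30 min at room temperature with biotinylated H3(1-15)K9me1 peptide (75 nM final), then 30 min with library compounds; streptavidin donor and nickel chelate acceptor beads (10 ug/mL final) added, 30 min dark.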
BAZ2B block: qHTS Assay for Inhibitors of BAZ2B; Potency, µM (titrated, usually from 114 µM), without a hit: at the top dose activity change, negative = inhibition, most hits filed as inhibitors; 4.4% of 360,000 active; AlphaScreen BAZ2B-H3K14Ac peptide displacement; further: on the % scale 0 is the no-effect control and ±100 the full control effect; nearly all actives have a fitted effect of over 60% in size
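Protein-peptide AlphaScreen: BAZ2B 50 nM, b-H3K14Ac 50 nM, 1x PBS pH 7.4 + 0.01% Tween-20. Preincubation 30 min RT; cpd 30 min RT (top 110 uM); beads 20 min RT, light-protected.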
JMJD2A Tudor: qHTS Assay for Inhibitors of JMJD2A-Tudor Domain; AlphaScreen JMJD2A-Tudor / H3K4me3 peptide binding; 4.4% of 390,000 active; Lysine-specific demethylase 4A (Homo sapiens), O75164; Potency, µM (series often up to 114 µM), without a hit: top-dose activity change, negative = inhibition, hits mostly inhibitors; further: on the % scale 0 is the no-effect control and ±100 the full control effect; nearly all actives have a fitted effect of over 50% in size
Numbers without * were called inactive; u = inconclusive; x = no result given; ! = a repeat was not active; [ ] = remark or other dose. The call rests on the fitted dose curve; in most records, active means well fitted curve in the direction sought with a large enough effect; inconclusive means small, poorly fitted or top-dose-only effect, or another doubt; inactive means no such curve, though single readings can be large; an effect the other way counts as inactive or inconclusive. Potency means the concentration at half of the fitted maximal effect.

SMILES	HP1b binding inh	G9a block	Sfp inh	L3MBTL1 block	BAZ2B block	JMJD2A Tudor
Cc1sc2nc(-c3cccs3)nc(N3CCCN(C)CC3)c2c1C	x	-26%[59 µM]	56µM*	22%	7%	x
CCn1nc(C(=O)OCC(=O)NC(C)C)c2ccccc2c1=O	-11%	-4%	6%	x	-4%	u
COc1ccc(OC)c(C(=O)CSc2nnc(-c3cccnc3)n2C)c1	24%	18µM*	10%	x	-19%	-10%
COc1cc(/C=C(\C#N)c2nc3ccccc3[nH]2)cc(OC)c1O	-36%	10µM*	u	-24%	40µM*	u
Cc1ccc2oc(C(=O)Nc3cccc(Cl)c3)cc(=O)c2c1	27%	9%[59 µM]	x	x	-14%	-16%
COc1ccc(Cc2n[nH]c(=S)n2N)cc1OC	u	3.2µM*	20µM*	1%	u	7.9µM*
CC1CN(CCS(=O)(=O)c2cc(Cl)ccc2Cl)CC(C)O1 (stereo not given)	18%	-12%	6%	x	2%	1%
CCN(CC)CCN1C(=O)C(=O)/C(=C(/O)c2c(C)[nH]c(C(=O)OC)c2C)C1c1ccc(OC)cc1 (stereo not given)	16%	79µM*	-6%	-13%	-9%	-23%
CCOC(=O)c1ccc(OCC2c3cc(OC)c(OC)cc3CCN2C(=O)Cc2ccc(OC)c(OC)c2)cc1 (stereo not given)	-10%	u	x	x	-37%	u
Cc1cc(C)cc(NC(=O)c2cnn(-c3ccccc3)c2C2CCNCC2)c1	18%	40µM*	6%	10%	-27%	-22%
NS(=O)(=O)c1ccc(NC(=O)COC(=O)CSc2n[nH]c(-c3ccccc3)n2)cc1	35%	32µM*	8%	0%	-8%	-6%
CCOc1ccc(C(=O)Nc2nnc(C(C)C)s2)cc1OCC	2%	10µM*	89µM*	x	4%	-8%
Cc1ccc(/C=C/C(=O)OCC(=O)NCCN2C(=O)CSC2=O)o1	22%	50µM*	32µM*	3%	-23%	-14%
COc1cc(C(=O)NC(=S)Nc2ccc(Cc3ccncc3)cc2)cc(OC)c1OC	-1%	-34%[2.33 µM]	-7%	x	-16%	u
CCOC(=O)C1C(=O)NC(SCC(N)=O)=C(C#N)C1c1ccccc1OCC (stereo not given)	-15%	20µM*	16µM*	-6%	-28%	u
COc1ccc(CCn2c3c(c(=O)[nH]c2=O)C(NC(=O)c2ccccc2)(C(F)(F)F)C(=O)N3)cc1OC (stereo not given)	34%	2%[59 µM]	x	x	-1%	3%
Cc1c(NC(=O)Nc2cccs2)cccc1[N+](=O)[O-]	10%	u	50µM*	x	2%	-28%
Cc1cccc(N=C2CSC(=O)N2)c1	12%	6%	5%	4%	-7%	-8%
Cc1nc2cccnc2n1C1CCN(C(=O)Nc2ccccc2C(F)(F)F)CC1	30%	10%[12.7 µM]	x	x	-7%	7%
CCOc1ccc2nc(NCCNC(=O)C3CC3)c(C)cc2c1	10%	79µM*	-1%	1%	1%	-1%
CC(=O)N1N=C(c2cccc([N+](=O)[O-])c2)OC1c1ccc(Br)cc1 (stereo not given)	-11%	45µM*	13%	u	u	u
CCOC(=O)C1CCN(C(=S)Nc2ccc(C)cc2)CC1	52%	-19%	7%	-1%	-25%	-13%
O=C(O)C(O)C(O)(Cc1ccc(O)cc1)C(=O)O (stereo not given)	x	x	-26%	x	x	x
Oc1ccc(/C=N/n2c(COc3ccccc3)n[nH]c2=S)c(O)c1	-13%	1.8µM*	56µM*	x	-13%	-22%
C/C(=N\NC(=O)c1ccc(Cl)cc1)c1ccccn1	23%	x	8%	u	7.9µM*	25µM*
SMILES	HP1b binding inh	G9a block	Sfp inh	L3MBTL1 block	BAZ2B block	JMJD2A Tudor
CC(C)c1nc(C(=O)N2CCc3c([nH]c4ccccc34)C2c2ccccn2)cs1 (stereo not given)	-18%	x	-13%	u	22µM*	56µM*
CCN1C(=O)c2ccccc2S(=O)(=O)c2ccc(C(=O)NCc3ccccc3)cc21	30%	1%[59 µM]	x	x	-20%	-8%
Cc1ccc(NS(=O)(=O)c2ccc(Cl)cc2)cc1C	x	x	x	x	x	-4%
CC(=O)c1cccc(NC(=O)CSc2nc3ccccc3nc2Cc2ccc(F)cc2)c1	18%[57 µM]	4%[59 µM]	x	x	-1%	-18%
O=C(CCc1ccccn1)N1CCCC(Nc2cccc(F)c2)C1 (stereo not given)	29%	10%	16%	x	-3%	7.1µM*
COC(=O)c1ccccc1NC(=O)c1ccc2c(c1)CCN2S(C)(=O)=O	40%	-1%[59 µM]	x	x	6%	-14%
C=CC[C@@H]1C=C[C@@H](O/N=C2/[C@H]3O[C@@H]3[C@@H](O)[C@H]3[C@H]2CCn2c(=O)n(-c4ccccc4)c(=O)n23)[C@@H](CO)O1	x	x	3%	x	x	x
COc1cccc(CN2CCN(Cc3cccc(Br)c3)CC2)c1OC	22µM*	u	-28%	x	20µM*	3.2µM*
COc1cc(C(c2c(C)[nH][nH]c2=O)c2c(C)[nH][nH]c2=O)ccc1OS(=O)(=O)c1ccccc1	10%	22µM*	-1%	x	-26%	-32%
COc1ccc(CN2C=C3C(=O)C(C)(OC(=O)C4CCCC4)C(=O)C=C3C=C2c2ccsc2)cc1 (stereo not given)	-23%	u	-16%	x	u	u
CN1C2=CC=CC=CC2=[N+](C)C12C=CC(=[N+]([O-])[O-])C=C2[N+](=O)[O-] (stereo not given)	u	32µM*	-15%	u	35µM*	-28%
COc1ccc(C(=O)Nc2nc3n(n2)C(c2ccc(F)cc2)C=C(c2ccc(Cl)cc2)N3)cc1 (stereo not given)	23%	-24%[59 µM]	x	x	u	-17%
CCCCc1nc2c(c3c1C[C@H](C)OC3)CN(C(=O)C1CC1)CC2	x	x	7%	x	x	x
CC(=O)NCCNC(=O)c1ccc(Sc2ccccc2)c([N+](=O)[O-])c1	35%	-11%[59 µM]	7%	x	-29%	-22%
CCNC(=O)C1CCN(Cc2cc3ccccc3n2Cc2ccc(C)cc2)CC1	26%	-5%[59 µM]	x	x	-13%	-32%
CCN1CCN(Cc2ccc(OCc3ccccc3)c(OC)c2)CC1	22%	u	11%	2%	-1%	-27%
CCOC(=O)c1ccc(NC(=O)CCC(=O)N2Cc3ccccc3Oc3ncccc32)cc1	26%	-2%[59 µM]	x	x	5%[57.1 µM]	-18%
O=C(O)CCCn1cc(NC(=O)COc2ccccc2F)cn1	28%	52%	7%	x	6%	79µM*!
Fc1cc2[nH]c(=S)[nH]c2cc1Cl	8%	6.3µM*	8%	-2%	-2%	-11%
COc1ccc(N2CC(C(=O)Nc3nnc(C4CCCCC4)s3)CC2=O)cc1 (stereo not given)	-4%	-7%	1%	x	-11%	22µM*
CC(=O)c1cnc2c(-c3ccc(Cl)cc3)cnn2c1C	-1%	25%[59 µM]	10%	12%	7%	-11%[11.4 µM]

Screening results as filed in PubChem BioAssay.
